Screening results as filed in PubChem BioAssay.
Rows were chosen to be rich in hits. Some 1.5% of all compounds tested hit in one or more screens of this group.
HGIII-sPLA2 inh = Blocks human group III sPLA2 activity | Q9NZ20 | QFRET BODIPY PC-A2 liposome hydrolysis, fluorescence | inhibition, % at 12.2 µM | hit rate 0.56% among 370,000;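 active = inhibition above mean plus 3 SD of compounds lying within the high and low control bounds, cut at about 19% in these data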
PLCg1 inh = blocks human PLC-gamma1 enzyme activity. P19174. purified PLC-gamma1, fluorogenic substrate, fluorescence. inhibition, % at 12.2 µM. hit rate 0.84% among 370,000. AID 720700; in the data active = inhibition above about 9.5%
Target sequence (P19174 whole entry, looked up): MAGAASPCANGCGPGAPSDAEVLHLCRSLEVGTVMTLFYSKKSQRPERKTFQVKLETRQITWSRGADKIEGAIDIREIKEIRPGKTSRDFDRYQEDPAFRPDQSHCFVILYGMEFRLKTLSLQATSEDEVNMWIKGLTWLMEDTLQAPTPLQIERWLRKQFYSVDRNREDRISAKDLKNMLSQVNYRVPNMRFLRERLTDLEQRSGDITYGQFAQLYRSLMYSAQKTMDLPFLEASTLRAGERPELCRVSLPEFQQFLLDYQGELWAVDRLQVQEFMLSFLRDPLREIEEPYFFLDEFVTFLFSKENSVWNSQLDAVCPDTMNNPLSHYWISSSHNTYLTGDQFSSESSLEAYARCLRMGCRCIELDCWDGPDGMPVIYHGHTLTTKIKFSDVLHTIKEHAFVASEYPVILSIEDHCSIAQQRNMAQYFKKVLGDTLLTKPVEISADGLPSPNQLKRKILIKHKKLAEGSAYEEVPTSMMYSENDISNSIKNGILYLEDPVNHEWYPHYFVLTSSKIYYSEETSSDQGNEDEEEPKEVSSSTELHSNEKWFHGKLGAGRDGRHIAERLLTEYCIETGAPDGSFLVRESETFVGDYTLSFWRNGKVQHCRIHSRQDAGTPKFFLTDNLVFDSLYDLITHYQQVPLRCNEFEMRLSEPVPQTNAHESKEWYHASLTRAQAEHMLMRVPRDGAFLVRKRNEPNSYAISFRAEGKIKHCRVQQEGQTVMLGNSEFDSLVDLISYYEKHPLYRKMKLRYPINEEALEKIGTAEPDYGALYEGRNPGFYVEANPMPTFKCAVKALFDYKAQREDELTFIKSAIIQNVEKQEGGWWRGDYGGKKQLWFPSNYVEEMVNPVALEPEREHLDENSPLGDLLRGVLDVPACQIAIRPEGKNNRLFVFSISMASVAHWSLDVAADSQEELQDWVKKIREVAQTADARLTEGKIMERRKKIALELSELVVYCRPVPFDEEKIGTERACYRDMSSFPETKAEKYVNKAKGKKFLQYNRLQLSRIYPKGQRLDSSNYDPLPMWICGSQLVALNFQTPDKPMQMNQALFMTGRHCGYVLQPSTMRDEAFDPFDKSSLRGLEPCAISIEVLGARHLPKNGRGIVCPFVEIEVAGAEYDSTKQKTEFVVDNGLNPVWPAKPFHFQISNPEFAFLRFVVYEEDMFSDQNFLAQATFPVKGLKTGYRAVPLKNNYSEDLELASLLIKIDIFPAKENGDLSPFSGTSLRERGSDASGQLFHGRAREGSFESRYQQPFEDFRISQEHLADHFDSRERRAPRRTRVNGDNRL
PLCb3 inh = inhibitors of human phospholipase C beta3 | Purified PLC-beta3, fluorogenic substrate, fluorescence | inhibition, % at 12.2 µM | hit rate 0.18% among 370,000
DAGLB inh = blocks human DAGLB lipase activity | Q8NCG7 | HEK293T DAGLB membrane lysate, EnzChek fluorogenic substrate | inhibition, % at 5.17 µM | hit rate 0.059% among 340,000 | AID 504411; in the data active = inhibition above about 34%
PLCgamma1 ctr = counter-screen for PLC-beta3 inhibitors: inhibitors of human PLC-gamma1; AID 743258; shares compounds with PLCg1 inh; purified PLC-gamma1, fluorogenic substrate, fluorescence; inhibition, % at 12.3 µM; hit rate 3.1% among 3,300; in the data active = inhibition above about 9.5%
PLCbeta3 conf = confirmation of human PLC-beta3 inhibitors. AID 743261. inhibition, % at 12.3 µM. shares compounds with PLCg1 inh. hit rate 1% among 3,300. purified PLC-beta3, fluorogenic substrate fluorescence
A number is an active result; i = inactive; nt = not tested or not shown. Rule as the data show it, unless noted: active = inhibition above about 11%; inactive = the rest.

SMILES	HGIII-sPLA2 inh	PLCg1 inh	PLCb3 inh	DAGLB inh	PLCgamma1 ctr	PLCbeta3 conf
C=CCN(C)CC#CCCCCl	i	i	i	nt	nt	nt
CCOC(=O)CC[C@@H]1CC[C@]2(CCCN(Cc3nccn3C)C2)O1	i	i	i	nt	nt	nt
C[C@H]1[C@@H](OC(=O)NC2CCC2)CC[C@@]23CCCN2C(=O)CCC[C@@H]13	i	i	i	nt	nt	nt
COc1ccc(C(C)NC(=O)c2ccccc2Br)cc1OC (stereo not drawn)	i	i	i	i	nt	nt
O=C(NCc1ccco1)c1ccc(Br)c(S(=O)(=O)N2CCCCC2)c1	i	11	i	i	i	i
COC(=O)[C@H](CC(C)C)N(Cc1cn(Cc2ccccc2)nn1)S(=O)(=O)c1ccc(F)cc1Br	i	i	i	nt	nt	nt
COC(=O)c1cc(-c2cc(Cl)ccc2OC)c(=O)n2c1CCC2	i	i	i	nt	nt	nt
CCCc1c(C(=O)N/N=C(\C)c2ccccc2O)nnn1-c1nonc1N	i	i	i	i	nt	nt
CCn1ncc(Br)c1C(=O)Nc1ccc(Cl)cn1	i	i	i	i	nt	nt
COC(=O)[C@]12C[C@H](CC(=O)N3CCN(C(=O)c4ccco4)CC3)C(=O)N(Cc3ccc(Cl)cc3Cl)C1=C[C@H](COCc1ccccc1)O[C@@H]2C	i	13	i	nt	i	i
Cc1ccc(-n2c(SCc3c(Cl)cccc3Cl)nnc2-c2ccco2)cc1	i	i	i	nt	nt	nt
CC1CCN(C2(O)C(=O)Nc3ccc([N+](=O)[O-])cc32)CC1 (stereo not drawn)	i	10	14	i	i	i
Nc1ccc2c(c1)C(=O)C(=O)c1ccccc1-2	i	53	i	i	51	i
Cc1nnc(N/N=C/c2ccccc2F)n1N	i	12	i	i	i	i
Cc1nnc(N/N=C/c2cccc(OCc3ccc(Cl)c(Cl)c3)c2)n1N	i	13	11	i	i	i
CN(C)C(=O)Cn1c(SCC(=O)N2CCCc3ccccc32)nc2ccccc21	i	10	i	i	i	i
O=c1c2ccccc2[nH]c(=S)n1CCN1CCN(Cc2ccccc2)CC1	i	10.6	i	i	i	i
CCN(CC)C(=O)C1CCCN(Cc2ccc(N(C)C)cc2)C1 (stereo not drawn)	i	10	i	i	i	i
COc1ccc2c(c1)CCCN2C(=O)C1CCCN(S(=O)(=O)c2c(C(C)C)cc(C(C)C)cc2C(C)C)C1 (stereo not drawn)	i	i	i	nt	nt	nt
Cc1[nH]c(=O)[nH]c(=O)c1Sc1ccccc1[N+](=O)[O-]	i	12	i	i	i	i
O=C(Nc1ccccc1Cl)c1cc(C2CCCCN2S(=O)(=O)c2ccccc2)on1 (stereo not drawn)	i	i	i	nt	nt	nt
COC(=O)[C@]12C[C@H](CC(=O)NCc3cccc(C(F)(F)F)c3)C(=O)N(Cc3ccc(Cl)cc3Cl)C1=C[C@H](C(C)C)O[C@@H]2C1CC1	i	i	i	nt	nt	nt
O=C(CCc1cccc(Cl)c1)NC1CCCN(Cc2ccccc2F)C1 (stereo not drawn)	i	i	i	i	nt	nt
N#Cc1c(NC(=O)C2CC(c3ccccc3O)=NO2)sc2c1CCC2 (stereo not drawn)	i	14.1	i	i	i	i
Cn1c(=O)c2c(nc(-n3ccnc3)n2Cc2ccccc2)n(C)c1=O	i	10	i	i	i	i
SMILES	HGIII-sPLA2 inh	PLCg1 inh	PLCb3 inh	DAGLB inh	PLCgamma1 ctr	PLCbeta3 conf
O=C(CSc1nncn1-c1ccccc1)Nc1ccc(N2CCOCC2)cc1	i	9.8	i	i	i	i
Cc1ccc(-n2c(Cc3cccs3)nnc2SCC(=O)Nc2ccccc2-c2ccccc2)cc1	i	i	i	nt	nt	nt
COc1ccc(-c2cc(C(=O)Nc3cc(C)nn3-c3ccccc3)no2)cc1	i	i	i	i	nt	nt
O=C(Nc1ncc([N+](=O)[O-])s1)C1CCN(S(=O)(=O)c2cnc[nH]2)CC1	i	i	13	i	i	i
Cc1ccc(NC(=O)CSc2ccccc2)cc1S(=O)(=O)N1CCOCC1	i	12	i	i	i	i
COCCNC(=O)Cn1nc(-c2ccc(Cl)cc2)c2ccccc2c1=O	i	11.6	i	i	i	i
CC1CC(C)(C)NC(=S)N1CC(=O)NCc1ccc(Cl)cc1 (stereo not drawn)	i	i	i	i	nt	nt
S=C(NCc1ccco1)N/N=C/c1ccncc1	i	i	i	i	nt	nt
Cc1ccc(NC(=O)COC(=O)c2cc(-c3cccs3)nn2-c2ccccc2)cc1[N+](=O)[O-]	i	11	i	i	i	i
Clc1ccc(-c2c[n+](Cc3ccc(Cl)cc3Cl)c3n2CCCCC3)cc1	i	11	i	i	i	i
Cc1ccc(C(=O)NC(=S)Nc2ccc(CN3CCOCC3)cc2)cc1	i	10	i	i	i	i
O=C1/C(=C\c2cccs2)SC(=S)N1C1CCS(=O)(=O)C1 (stereo not drawn)	i	9.8	i	i	i	i
COC(=O)[C@]12C[C@H](CC(=O)NCCc3ccccc3OC)C(=O)N(Cc3cccc4ccccc34)C1=C[C@H](C(C)C)O[C@@H]2C1CC1	i	i	i	nt	nt	nt
O=C(Nc1ccccc1)Nc1nc(-c2ccccc2)cs1	i	i	i	i	nt	nt
Cc1cc(NC(=O)C2C3C(=O)N(Cc4ccc(Cl)cc4)C(C(=O)NCc4ccccc4)C34C=CC2(C)O4)no1 (stereo not drawn)	i	10.3	13.3	i	i	i
CCOc1ccccc1N1CCN(C(=S)NCc2ccccc2)CC1	i	9.7	i	i	i	i
COCCN(Cc1ccccc1)C(=S)Nc1ccc(Cl)cc1	i	12.7	i	i	i	i
Clc1ccc2nc(CSc3ncn[nH]3)cn2c1	i	i	i	i	nt	nt
C=CCC[C@H](Cc1ccc(F)cc1)C(=O)OC[C@H](Cc1c[nH]c2ccccc12)NC(=O)[C@@H](CC=C)CC(=O)N[C@H](CO)Cc1ccccc1	i	12	i	i	i	i
CC(=O)c1ccc(NC(=S)NC(NC(=O)c2ccco2)C(Cl)(Cl)Cl)cc1 (stereo not drawn)	i	i	11.9	i	i	i
CCC(C)[C@H]1CNCCN1CCc1cc(C(F)(F)F)cc(C(F)(F)F)c1 (stereo partly drawn)	i	11	i	i	i	i
Cc1cc(Cl)ccc1NC(=O)Nc1c(C)n(-c2ccccc2)c(=O)n1C	i	9.6	i	i	i	i
COC(=O)[C@]12C[C@H](CC(=O)N3CCN(C(=O)c4ccco4)CC3)C(=O)N(Cc3ccco3)C1=C[C@H](COCc1ccccc1)O[C@@H]2C	i	i	i	nt	nt	nt
CCC(C)[C@H]1CNCCN1CCc1cccc2ccccc12 (stereo partly drawn)	i	11	i	i	i	i
Cc1ccccc1NCC(=O)N/N=C/c1ccc[nH]1	i	i	i	nt	nt	nt
Cc1ccccc1NC(=O)C1CCCN1S(=O)(=O)c1cccnc1 (stereo not drawn)	i	i	i	nt	nt	nt
COC(=O)[C@H](C(C)C)N1CCc2nnn(CC3CCCCC3)c2-c2cc(F)ccc2S1(=O)=O	i	i	i	nt	nt	nt
O=C(CNCc1ccccc1[N+](=O)[O-])N1CCC2(CC1)OCCO2	i	i	i	nt	nt	nt
CC(=O)NC1C(OCCOc2ccc(Cl)cc2Cl)OC(COC(C)=O)C(OC(C)=O)C1OC(C)=O (stereo not drawn)	i	10.2	i	i	i	i
